Reference: PubChem BioAssay AID1159580 (chemical genetic matrix, 2015)
“And” between values parts separate entries of the source, which are not always exact repeats. Equal entries are not always repeated. In all, about 5,500 compounds went through this assay and about 2,000 (36%) were called active. About 18% were inconclusive and are not listed. Rule as the data show it: active = normalized growth mostly below about 0.91 (no sharp cut-off); inconclusive = no clear call, values can overlap the other calls; inactive = mostly above about 0.92. The list shows a part of the results.

Assay: chemical genetic growth profiling, strain panel (AID 1159580);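 also: tested at 20 µM; growth read once vehicle control cultures reached saturation at 30 °C; 1 = growth at the plate median or of vehicle wells; lower values mean less growth of the strain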
Conditions: growth OD

Measured: normalized growth

O=C(O)CC[N+](=O)[O-]
inactive: S. cerevisiae deletion strains, locus YJR075W, strain HOC1, hits give low values 0.987 | S. cerevisiae deletion strains, locus YKL009W, strain mrt4, hits give low values 0.971 | S. cerevisiae deletion strains, locus YKL068W, hits give low values 0.978 | S. cerevisiae deletion strains, locus YKL085W, strain MDH1 (second series), hits give low values 1.01 | S. cerevisiae deletion strains, locus YKL085W, strain MDH1, hits give low values 1.01 | S. cerevisiae deletion strains, locus YKL160W, strain elf1, hits give low values 1 | S. cerevisiae deletion strains, locus YKL190W, strain CNB1, hits give low values 0.986 | S. cerevisiae deletion strains, locus YKR001C, strain vps1, hits give low values 0.982 | S. cerevisiae deletion strains, locus YKR026C, strain gcn3, hits give low values 1 | S. cerevisiae deletion strains, locus YKR091W, strain srl3, hits give low values 0.993 | S. cerevisiae deletion strains, locus YLL001W, strain dnm1, hits give low values 0.981 | S. cerevisiae deletion strains, locus YLL026W, hits give low values 1.01 | S. cerevisiae deletion strains, locus YLL041C, strain sdh2, hits give low values 1 | S. cerevisiae deletion strains, locus YLR027C, strain aat2, hits give low values 1.01 | S. cerevisiae deletion strains, locus YLR039C, strain RIC1, hits give low values 0.903 | S. cerevisiae deletion strains, locus YLR058C, strain SHM2, hits give low values 0.991 | S. cerevisiae deletion strains, locus YLR102C, strain apc9, hits give low values 0.979 | S. cerevisiae deletion strains, locus YLR113W, strain HOG1, hits give low values 1.02 | S. cerevisiae deletion strains, locus YLR221C, strain rsa3, hits give low values 1.03 | S. cerevisiae deletion strains, locus YLR258W, strain gsy2, hits give low values 1.03 | S. cerevisiae deletion strains, locus YLR262C, strain YPT6 (second series), hits give low values 0.989 | S. cerevisiae deletion strains, locus YLR262C, strain YPT6, hits give low values 0.908 | S. cerevisiae deletion strains, locus YLR268W, strain sec22, hits give low values 0.988 | S. cerevisiae deletion strains, locus YLR320W, strain mms22, hits give low values 1.03 | S. cerevisiae deletion strains, locus YLR330W, strain CHS5, hits give low values 0.982 | S. cerevisiae deletion strains, locus YLR342W, strain FKS1 (second series), hits give low values 0.998 | S. cerevisiae deletion strains, locus YLR342W, strain FKS1, hits give low values 1.01 | S. cerevisiae deletion strains, locus YLR357W, strain rsc2, hits give low values 0.993 | S. cerevisiae deletion strains, locus YLR370C, strain arc18, hits give low values 1 | S. cerevisiae deletion strains, locus YLR371W, strain rom2, hits give low values 0.969 | S. cerevisiae deletion strains, locus YLR384C, strain iki3, hits give low values 0.988 | S. cerevisiae deletion strains, locus YLR418C, strain cdc73, hits give low values 1 | S. cerevisiae deletion strains, locus YML016C, strain PPZ1, hits give low values 0.993 | S. cerevisiae deletion strains, locus YML032C, strain rad52, hits give low values 0.973 | S. cerevisiae deletion strains, locus YML120C, strain ndi1, hits give low values 0.999 | S. cerevisiae deletion strains, locus YML124C, strain tub3, hits give low values 0.98 | S. cerevisiae deletion strains, locus YMR058W, strain fet3, hits give low values 1.03 | S. cerevisiae deletion strains, locus YMR078C, strain ctf18, hits give low values 0.976 | S. cerevisiae deletion strains, locus YMR125W, strain sto1, hits give low values 0.988 | S. cerevisiae deletion strains, locus YMR129W, hits give low values 0.996 | S. cerevisiae deletion strains, locus YMR205C, strain PFK2, hits give low values 0.983 | S. cerevisiae deletion strains, locus YMR223W, strain ubp8, hits give low values 0.977 | S. cerevisiae deletion strains, locus YMR231W, strain pep5, hits give low values 0.986 | S. cerevisiae deletion strains, locus YMR263W, strain SAP30, hits give low values 0.985 and 1 | S. cerevisiae deletion strains, locus YMR307W, strain GAS1, hits give low values 0.924 | S. cerevisiae deletion strains, locus YNL067W, strain RPL9B, hits give low values 0.991 | S. cerevisiae deletion strains, locus YNL071W, strain lat1, hits give low values 1.01 | S. cerevisiae deletion strains, locus YNL128W, strain TEP1, hits give low values 0.981 | S. cerevisiae deletion strains, locus YNL153C, strain GIM3, hits give low values 0.994 | S. cerevisiae deletion strains, locus YNL175C, strain NOP13, hits give low values 0.992 | S. cerevisiae deletion strains, locus YNL183C, strain NPR1, hits give low values 0.953 | S. cerevisiae deletion strains, locus YNL197C, strain WHI3, hits give low values 1.01 | S. cerevisiae deletion strains, locus YNL209W, strain ssb2, hits give low values 1.01 | S. cerevisiae deletion strains, locus YNL224C, strain SQS1, hits give low values 0.992 | S. cerevisiae deletion strains, locus YNL233W, strain BNI4, hits give low values 1 | S. cerevisiae deletion strains, locus YNL248C, strain rpa49, hits give low values 0.996 | S. cerevisiae deletion strains, locus YNL250W, strain rad50, hits give low values 0.978 | S. cerevisiae deletion strains, locus YNL271C, strain bni1, hits give low values 0.974 | S. cerevisiae deletion strains, locus YNL298W, strain CLA4, hits give low values 0.98 | S. cerevisiae deletion strains, locus YNL307C, strain MCK1, hits give low values 0.982 | S. cerevisiae deletion strains, locus YNL322C, strain KRE1 (second series), hits give low values 0.989 | S. cerevisiae deletion strains, locus YNL322C, strain KRE1, hits give low values 0.987 and 1.01 | S. cerevisiae deletion strains, locus YNR049C, strain mso1, hits give low values 1 | S. cerevisiae deletion strains, locus YNR052C, strain pop2, hits give low values 0.979 | S. cerevisiae deletion strains, locus YOL006C, strain TOP1, hits give low values 1.01 | S. cerevisiae deletion strains, locus YOL012C, strain htz1 0.756 | S. cerevisiae deletion strains, locus YOL147C, strain pex11, hits give low values 0.985 | S. cerevisiae deletion strains, locus YOR001W, strain rrp6, hits give low values 1.03 | S. cerevisiae deletion strains, locus YOR061W, strain CKA2, hits give low values 0.992 | S. cerevisiae deletion strains, locus YOR069W, strain VPS5, hits give low values 0.99 | S. cerevisiae deletion strains, locus YOR070C, strain gyp1, hits give low values 0.999 | S. cerevisiae deletion strains, locus YOR080W, strain dia2, hits give low values 1 | S. cerevisiae deletion strains, locus YOR083W, strain WHI5 (second series), hits give low values 0.995 | S. cerevisiae deletion strains, locus YOR083W, strain WHI5, hits give low values 0.999 | S. cerevisiae deletion strains, locus YOR106W, strain vam3, hits give low values 0.99 | S. cerevisiae deletion strains, locus YOR136W, strain idh2, hits give low values 0.986 | S. cerevisiae deletion strains, locus YOR144C, strain elg1, hits give low values 0.97 | S. cerevisiae deletion strains, locus YOR184W, strain ser1, hits give low values 0.968 | S. cerevisiae deletion strains, locus YOR231W, strain MKK1, hits give low values 0.971 | S. cerevisiae deletion strains, locus YOR265W, strain rbl2, hits give low values 0.997 | S. cerevisiae deletion strains, locus YOR270C, strain vph1, hits give low values 1.04 | S. cerevisiae deletion strains, locus YOR290C, strain snf2, hits give low values 0.982 | S. cerevisiae deletion strains, locus YOR316C, strain cot1, hits give low values 0.989 | S. cerevisiae deletion strains, locus YPL051W, strain arl3, hits give low values 1.03 | S. cerevisiae deletion strains, locus YPL055C, strain LGE1, hits give low values 0.972 and 1.02 | S. cerevisiae deletion strains, locus YPL078C, strain atp4, hits give low values 0.981 | S. cerevisiae deletion strains, locus YPL106C, strain sse1, hits give low values 1.04 | S. cerevisiae deletion strains, locus YPL240C, strain hsp82, hits give low values 1.01 | S. cerevisiae deletion strains, locus YPL241C, strain CIN2, hits give low values 0.941 | S. cerevisiae deletion strains, locus YPL256C, strain CLN2, hits give low values 0.991 | S. cerevisiae deletion strains, locus YPR119W, strain clb2, hits give low values 0.993 | S. cerevisiae deletion strains, locus YPR141C, strain kar3, hits give low values 0.979 | S. cerevisiae deletion strains, locus YPR163C, strain tif3, hits give low values 0.986 | S. cerevisiae deletion strains, locus YPR167C, strain met16, hits give low values 0.996 | S. cerevisiae deletion strains, strain wtn01, hits give low values 1.01 | S. cerevisiae strains, strain wild type, hits give low values 0.999
